From PubChem
Pf growth 96h: inhibits malaria parasite growth, 96 h; hit rate 6.9% among 320,000; P. falciparum luciferase reporter growth, 96 h; Potency, µM (series often up to 28.7 µM), for the others: top-dose activity change, negative = inhibition, hits mostly inhibitors; note: % is set by controls: 0 for no effect and ±100 for the full control effect
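Parasite growth measured via integrated firefly luciferase reporter in P. falciparum. Infected erythrocytes at 2% hematocrit, 0.05% parasitemia final were treated 96 hours at 37 C under 5% CO2, and luminescence was read.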
SARS PLpro yeast: SARS-CoV PLP inhibition in yeast. S. cerevisiae expressing SARS-CoV PLpro, growth rescue. Potency, µM (highest dose often 32.9 µM), inactives show top-dose activity, positive = growth rescue, actives largely listed as activators. hit rate 0.19% among 330,000; calls by dose curve; note: 0% is about no effect; nearly all actives have a fitted effect of over 55% in size
Pf growth 48h: P. falciparum growth inhibition at 48 hours (one generation). P. falciparum luciferase growth in erythrocytes, 48 h. Potency, µM (highest dose often 28.7 µM), for inactives: at the top dose activity change, negative = inhibition, usual class: inhibitors. hit rate 5.9% among 310,000. AID 504832; note: % is set by controls: 0 for no effect and ±100 for the full control effect
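A one-generation exposure of luciferase-tagged malaria parasites in RPMI 1640/Albumax erythrocyte culture, 37 C and 5% CO2. Inhibition is inferred from decreased luminescence after adding detection reagent.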
Sm TGR block: inhibitors of Schistosoma mansoni thioredoxin glutathione reductase; Q962Y6; purified TGR, DTNB reduction, TNB absorbance 405 nm; Potency, µM (doses to about 114 µM), inactives show top-dose activity change, negative = inhibition, usual class: inhibitors; hit rate 3% among 360,000; AID 485364; note: % is set by controls: 0 for no effect and ±100 for the full control effect; nearly all actives have a fitted effect of over 60% in size
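TGR 20 nM + NADPH 100 uM (dispensed conc.), cpd preinc 15 min RT; start with NADPH (500 uM addition) then DTNB (15 mM addition). Kinetic TNB absorbance, 405 nm filter. Four-parameter Hill fit across titration.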
Starred values were filed as active, the others as inactive; i = inactive; ? = inconclusive; nt = no result shown; ! = not confirmed by another sample; [ ] = remark or other dose. An excerpt weighted towards active compounds, which were near 12% of everything screened. Unless noted, calls come from the whole dose curve; as a rule, active = well fitted curve in the direction sought with a large enough effect; inconclusive = small, poorly fitted or top-dose-only effect, or another doubt; inactive = no such curve, though single readings can be large; an effect the other way counts as inactive or inconclusive. Potency is the fitted concentration of half-maximal effect.

SMILES	Pf growth 96h	SARS PLpro yeast	Pf growth 48h	Sm TGR block
CC(=O)c1sc(N/N=C2\CC3CC2C(C)C3(C)C)nc1C (stereo not drawn)	?	2.3%	-29.1%	1.58µM*
CCOC(=O)C(C)Sc1nnc(Cc2cc(=O)[nH]c(=O)[nH]2)n1-c1ccc(Cl)cc1 (stereo not drawn)	-1.0%	10.7%	3.0%	-0.2%
COc1cc(OC)c(NC(=O)Cc2c(C(=O)O)c(C)cn2C)cc1Cl	nt	nt	nt	-1.7%
COc1ccccc1C(=O)Nc1ccccc1N1CCN(C(=O)c2ccc(Cl)cc2)CC1	?	nt	8.28µM*	6.4%
CCOP(=O)(c1ccccc1)C(O)c1ccc([N+](=O)[O-])cc1 (stereo not drawn)	362.2%	2.1%	-12.8%	1.7%
CCC(CO)NCc1ccc(OC2CCCC2)cc1 (stereo not drawn)	48.6%	-6.7%	-19.8%	0.3%
CC1CCCCC12NC(=O)N(CC(=O)Nc1sc3c(c1C(N)=O)CCC3)C2=O (stereo not drawn)	10.4µM*	19.0%	nt	-25.6%
Cc1cc(C(=O)CN2C(=O)NC(C)(c3cccc(Br)c3)C2=O)c(C)n1Cc1ccco1 (stereo not drawn)	10.3%	1.1%	1.47µM*	?
CC(CCn1cccn1)NC(=O)c1cc(COc2ccc(F)cc2Cl)on1 (stereo not drawn)	10.4µM*	-0.6%	43.7%	0.2%
COc1cccc(C2c3c(oc4cc(C)cc(C)c4c3=O)C(=O)N2CCc2ccc(OC)c(OC)c2)c1 (stereo not drawn)	nt	nt	nt	5.6%
C[n+]1cc(C(=O)N2CCCCC2)ccc1/C=C/c1c[nH]c2ccccc12	0.415µM*	0.4%	?	-14.3%
CS(=O)(=O)c1ccc([C@H](O)[C@H](CF)NC(=O)C(Cl)Cl)cc1	2.03µM*	nt	?	nt
COc1cccc(-c2cc(C(F)(F)F)nc(NCc3ccc(F)cc3)n2)c1	nt	nt	nt	-1.6%
COC(CNC(=O)c1cn(C)c2ccc(S(=O)(=O)N3CCOCC3)cc2c1=O)OC	9.28µM*	-2.0%	-5.0%	-5.6%
COc1ccc(CCN2C(=O)c3[nH]nc(-c4ccccc4O)c3C2c2cccc(O)c2)cc1OC (stereo not drawn)	13.1µM*	-3.5%	10.4µM*	8.9%
Cn1c(=O)c(=O)n(C)c2cc(S(=O)(=O)N3CCN(C4CCCCC4)CC3)ccc21	8.28µM*	5.0%	nt	-9.2%
O=C1c2[nH]nc(-c3ccccc3O)c2C(c2cccc(Cl)c2)N1Cc1ccco1 (stereo not drawn)	nt	-12.8%	8.28µM*	-11.0%
COc1ccc(C(=O)NCC(=O)OCC(=O)NC2CCCCCC2)cc1OC	nt	1.0%	nt	nt
O=C(COC(=O)CNC(=O)c1ccccc1)Nc1ccc(S(=O)(=O)N2CCOCC2)cc1	0.0%	0.2%	1.7%	0.9%
CCOC(=O)c1cc(C)n(CCc2ccccc2)c1C	83.8%	-0.2%	?	1.4%
COCc1cc(CN2CCN(C)CC2)c(O)c2ncccc12	8.28µM*	?	nt	14.1µM*
CCSc1nnc(-c2cccnc2)n1-c1ccc(C)c(Cl)c1	4.65µM*	0.1%	nt	-0.7%
CCCCOc1ccc(Br)cc1/C(C)=N/NC1=NCCN1	-10.0%	-41.1%	4.65µM*	4.6%
COc1c(OC(C)=O)ccc(/C=C/c2ccc3cccc(OC)c3n2)c1[N+](=O)[O-]	?	-36.7%	?	-8.9%
COc1ccc(C(=O)NNC(=S)NC(=O)c2ccc(OC)cc2)cc1	9.28µM*	-9.0%	-8.7%	-20.6%
SMILES	Pf growth 96h	SARS PLpro yeast	Pf growth 48h	Sm TGR block
O=[N+]([O-])c1ccccc1S(=O)(=O)N1CCN(Cc2cc3c(cc2O)OCO3)CC1	?	1.6%	9.3%	0.562µM*
N#CC1=C(N)Oc2n[nH]c(-c3ccc(F)cc3)c2C1c1cccc(OC(=O)N2CCOCC2)c1 (stereo not drawn)	22.3%	3.2%	nt	-12.6%
O=C(c1cc(-c2ccccn2)nc2ccccc12)N1CCN(c2ncccn2)CC1	-5.1%	1.1%	-17.6%	-0.8%
O=C(NCCCN1CCN(c2ccccc2)CC1)c1nnc(Cc2ccc(F)cc2)o1	nt	nt	nt	7.4%
COc1ccc(C2c3[nH]c4ccccc4c3C[C@H]3C(=O)N(c4ccccc4C(=O)N4CCC[C@@H]4C(=O)O)C(=O)N23)cc1 (stereo partly drawn)	?	1.4%	11.7µM*	1.6%
Cc1ccc(S(=O)(=O)N2CCN(c3ncnc4scc(-c5ccccc5)c34)CC2)cc1	nt	1.4%	nt	nt
Cc1cc(C)c(S(=O)(=O)N2CCN(Cc3ccc4c(c3)OCO4)CC2)cc1C	nt	nt	nt	0.7%
Cc1ccc(NC(=O)C2CCC(CNS(=O)(=O)c3cccc4nsnc34)CC2)c(Cl)c1 (stereo not drawn)	nt	nt	nt	-3.8%
CC1(C)O[C@H]2[C@@H](O1)[C@@H](C(=O)Nc1cc(F)ccc1F)O[C@@H]1OC(C)(C)O[C@@H]12	nt	nt	nt	-4.3%
N#C/C(=C\c1cn(-c2ccccc2)nc1-c1cccnc1)c1nnc2n1CCCCC2	8.28µM*	-5.2%	nt	-1.3%
NC(=O)c1cccn1-c1ncc(C(F)(F)F)cc1Cl	-0.6%	1.0%	i	9.9%
COc1cc(/C=C(\CCC(=O)O)c2nc3ccccc3s2)ccc1OCC(=O)Nc1c(Cl)cccc1Cl	nt	0.6%	nt	nt
CCOc1ccc(S(=O)(=O)N2CCN(C(=O)c3ccc(C)c(S(=O)(=O)N4CCOCC4)c3)CC2)cc1	nt	-1.1%	nt	nt
COc1ccc(OC)c(NC(=O)CN2C(=O)CCc3cc(S(=O)(=O)N4CCCCC4)ccc32)c1	nt	nt	nt	4.7%
C1=C2C[N+]3(CCCC3)CC2Cc2ccc3ccccc3c21 (stereo not drawn)	0.738µM*	2.4%	nt	-11.8%
C/C(=N\O)c1ccc(N2C(=O)C3CC=C(Cl)CC3C2=O)cc1 (stereo not drawn)	5.22µM*	4.9%	i	0.1%
CN(Cc1ccon1)C(=O)CC1C(=O)NCCN1Cc1ccc(F)c(F)c1 (stereo not drawn)	12.7%	-1.4%	0.7%	?
CCCS(=O)(=O)c1nc(S(=O)(=O)c2ccc(C)cc2)c(NCc2ccccc2)s1	nt	nt	nt	-0.5%
COC(=O)c1ccc(NC(=O)CN2CCN(CC#N)CC2)cc1	-28.3%	0.0%	-13.9%	-0.7%
Cc1ccc(Nc2nnc(SCc3cc(=O)n4ccsc4n3)s2)c(C)c1	4.65µM*	-3.1%	6.57µM*	-13.5%
S=C(NC1CCCCC1)N1CCOCCOCCN(C(=S)NC2CCCCC2)CCOCC1	4.65µM*	11.2%	11.7µM*	-8.0%
CC[C@H](NC(C)C)[C@H](O)c1ccc(O)c(O)c1	13.5µM*	nt	?	nt
Cc1ccc(CNC(=O)C2CCCN(c3nc4ccccc4o3)C2)cc1 (stereo not drawn)	0.0%	2.0%	0.3%	-6.3%
CCCCc1ccc(Nc2cc(C)nc(-n3nc(C)cc3C)n2)cc1	nt	nt	nt	-3.3%
CCOC(=O)[C@H]1[C@H]2COc3ccc(Br)cc3[C@@H]2N2C(=O)c3cc(OC)c(OC)cc3NC(=O)[C@@]12C	?	-7.5%	9.28µM*	-4.8%
CC(C)n1c(SCc2ccc(Cl)cc2)nc2c1c(=O)[nH]c(=O)n2C	11.7µM*	5.7%	nt	18.9%[11.4 µM]
Cc1ccc(NC2CCCN(C(=O)CCN3CCOCC3)C2)cc1C (stereo not drawn)	?	2.4%	5.6%	-8.7%
